Screening data from PubChem.
KCNQ2 pot – potentiators of rat KCNQ2 potassium channel. B-score at 10 µM. actives 0.54% (n = 310,000). CHO-K1 KCNQ2, FluxOR thallium flux fluorescence; hits give high values;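 active = fluorescence ratio B-score at least 3 SD of library B-scores, with initial fluorescence B-score within 3 of them, cut at about 5.3 in these data; same plate scores as AID 2156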;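 note: B-score of peak minus minimum over baseline fluorescence ratio after K+ and Tl+ stimulus; positive B-score means potentiation of KCNQ2 with more thallium influx and brighter signal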
KCNQ2 inh – KCNQ2 (rat) channel inhibition. CHO-K1 KCNQ2, FluxOR thallium flux, 20 min; hits give low values. O88943. AID 2156. B-score at 10 µM. actives 1.1% (n = 310,000);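 active = fluorescence ratio B-score at most minus 3 library SDs, with starting brightness B-score within 2 library SDs, cut at about -5.5 in these data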
Kir21 confirm – confirmation of mouse Kir2.1 potassium channel inhibitors. shares compounds with KCNQ2 pot. Kir2.1-expressing cells, FluxOR thallium flux fluorescence; hits give low values. AID 2032. actives 41% (n = 2,300). Tl flux remaining, % of negative control (hits give low values), % at 10 µM;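 active = Primary-screen hit whose thallium flux fell at least 3 control SD below untreated wells in both duplicates, with normal baseline fluorescence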;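 note: 0% = blank wells without stimulus and 100% = stimulated no-compound controls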
HEK293 ctr – parental HEK293 activity in Kir2.1 inhibitor counter-screen. parental HEK293 cells, FluxOR thallium flux fluorescence; 0% = unstimulated blank wells. actives 19% (n = 2,300). shares compounds with KCNQ2 pot. FluxOR signal as % of negative control (100 = no effect), % at 10 µM;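 active = dye signal at least 3 control SD above or below untreated wells in both duplicates, raw fluorescence within 3, either direction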;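 note: percent is based on the flux ratio of peak minus minimum fluorescence over baseline F0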
CHO-K1 Tl ctr – parental CHO-K1 activity in KCNQ2 potentiator counter-screen. actives 43% (n = 1,200). parental CHO-K1 cells, FluxOR thallium flux fluorescence; zero = vehicle mean+3SD, 100% = vehicle-minus-blank window. shares compounds with KCNQ2 pot. activity increase over 3SD of controls, % at 10 µM;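 active = signal rise of at least 3 SD above the untreated control mean, in both duplicate wells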;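 note: counter screen of KCNQ2 potentiator hits so any rise reflects channel-independent effects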
KCNQ1 pot spec – selectivity of KCNQ2 potentiators: effect on human KCNQ1; shares compounds with KCNQ2 pot; CHO KCNQ1 stable, FluxOR thallium flux fluorescence; beyond 3SD, as % of vehicle-control signal; activation over 3SD threshold, % at 10 µM; actives 28% (n = 1,200);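 active = fluorescence ratio rise of at least 3 SD of vehicle wells above their mean, in both replicate wells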;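 note: 0% = vehicle mean plus 3 SD and 100% = vehicle minus unstimulated blank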
Target sequence (P51787 whole entry, looked up): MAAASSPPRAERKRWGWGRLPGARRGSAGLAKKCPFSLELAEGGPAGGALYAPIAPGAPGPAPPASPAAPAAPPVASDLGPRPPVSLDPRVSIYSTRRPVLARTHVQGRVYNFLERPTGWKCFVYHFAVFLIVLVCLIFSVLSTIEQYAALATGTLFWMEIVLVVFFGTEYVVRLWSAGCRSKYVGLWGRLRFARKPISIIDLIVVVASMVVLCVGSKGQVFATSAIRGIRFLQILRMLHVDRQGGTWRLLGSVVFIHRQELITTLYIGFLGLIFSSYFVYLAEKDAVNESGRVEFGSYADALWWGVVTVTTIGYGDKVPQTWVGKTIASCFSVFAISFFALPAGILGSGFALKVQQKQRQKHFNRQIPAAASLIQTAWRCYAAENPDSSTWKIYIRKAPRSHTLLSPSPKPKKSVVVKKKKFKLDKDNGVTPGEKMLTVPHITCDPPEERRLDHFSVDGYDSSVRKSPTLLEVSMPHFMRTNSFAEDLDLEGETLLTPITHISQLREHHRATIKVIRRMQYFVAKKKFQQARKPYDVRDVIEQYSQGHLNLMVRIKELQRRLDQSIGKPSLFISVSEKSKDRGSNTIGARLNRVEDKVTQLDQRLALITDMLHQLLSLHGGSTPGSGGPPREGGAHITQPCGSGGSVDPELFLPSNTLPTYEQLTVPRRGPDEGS
KCNQ2 pot conf – confirmation of rat KCNQ2 potassium channel potentiators; CHO-KCNQ2 cells, FluxOR thallium flux fluorescence; AID 2287; potentiation, less the hit threshold, % at 10 µM; shares compounds with KCNQ2 pot; actives 68% (n = 1,200);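 active = fluorescence ratio rising 3 SD or more over the vehicle control mean in both replicates, plus primary screen hit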;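 note: peak minus minimum thallium fluorescence divided by baseline after K/Tl stimulus; 0% = vehicle mean plus 3 SD and 100% = vehicle minus unstimulated blank difference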
Kir2-1 sel – selectivity of KCNQ2 potentiators: effect on mouse Kir2.1. shares compounds with KCNQ2 pot. HEK293 Kir2.1, FluxOR thallium flux fluorescence. activity over 3SD threshold, % at 10 µM. actives 2% (n = 1,200);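 active = fluorescence ratio rise of at least 3 SD above the vehicle-control mean, seen in both replicates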;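 note: 0% = vehicle mean plus 3 SD and 100% = vehicle minus no-stimulus blank window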
KCNQ2 W236L MoA – potentiates the retigabine-insensitive rat KCNQ2 W236L mutant channel. AID 2558. shares compounds with KCNQ2 pot. CHO KCNQ2-W236L, automated patch clamp current. current increase over 3SD of negative controls (%), hits give high values, % at 25 µM. actives 10% (n = 940);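 active = current increase at least 3 SD of the untreated controls above them in both duplicate recordings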
Numbers without * were called inactive; i = inactive; . = no result shown. A selection: hits, their analogues and other compounds. The true share with any hit is near 1.6%.

SMILES | KCNQ2 pot | KCNQ2 inh | Kir21 confirm | HEK293 ctr | CHO-K1 Tl ctr | KCNQ1 pot spec | KCNQ2 pot conf | Kir2-1 sel | KCNQ2 W236L MoA
Oc1ccc(C2=NN(c3ccccc3)C(c3ccc(F)cc3)C2)cc1 (centres undefined) | 12* | i | i | i | 3.9* | -14 | -16 | -25 | .
COc1ccc(NC(=O)N2CCN(C(=O)c3ccco3)CC2)c(OC)c1 | . | i | . | . | . | . | . | . | .
CCN(CC1COc2ccccc2O1)C(=S)NC1CC2CCC1C2 (centres undefined) | 12* | i | i | 64%* | 37* | -13 | -6 | -35 | i
N#Cc1nc(Cc2cccc3ccccc23)oc1N1CCOCC1 | 0.03 | i | . | . | . | . | . | . | .
CCOC(=O)CSc1nc(CC)nc2ccccc12 | 1.2 | i | . | . | . | . | . | . | .
CCc1nc(C)c(C(=O)N2CCCC(C(=O)Nc3cccc(-c4cccc(C)c4)c3)C2)o1 (centres undefined) | 0.91 | i | . | . | . | . | . | . | .
COc1cccc(C(=O)Nc2ccncc2)c1OC | 7.2* | i | i | i | -3 | -17 | -15 | -42 | .
COc1cc(/C=C2\SC(=Nc3ccccc3)N(CCc3c[nH]c4ccccc34)C2=O)ccc1OC(C)C(=O)O (centres undefined) | . | i | . | . | . | . | . | . | .
CC1CCC(C(C)C)C(OC(=O)Cn2c(-c3ccccc3)[n+](C)c3ccccc32)C1 (centres undefined) | . | i | 26%* | i | . | . | . | . | .
COc1ccc(-c2nn(-c3ccccc3)cc2C(=O)N2CCN(S(=O)(=O)c3cccc(F)c3)CC2)cc1 | . | i | . | . | . | . | . | . | .
Cc1c(OCC(=O)N[C@@H](Cc2c[nH]c3ccccc23)C(=O)O)ccc2c1oc(=O)c1ccccc12 | 0.01 | i | . | . | . | . | . | . | .
O=C(NCc1ccc2c(c1)OCO2)C1CCN(S(=O)(=O)c2cccs2)CC1 | 1.1 | i | . | . | . | . | . | . | .
COc1ccc(C(C)NC(=S)NCc2ccc(F)cc2)cc1 (centres undefined) | 1.2 | i | . | . | . | . | . | . | .
N#CC1=C(SCc2ccccc2)NC(=O)CC1c1ccco1 (centres undefined) | . | i | 41%* | i | . | . | . | . | .
CC(C)(C)C(=O)/C=C/Nc1ccccc1O | 9* | i | i | 71%* | -12 | 78* | 59* | -14 | 1.6%*
Cc1ccc2nc(CCCc3nc4ccc(C)cc4[nH]3)[nH]c2c1 | . | i | 70%* | i | . | . | . | . | .
Cc1ccc(N2CC(C(=O)N3CCOCC3)CC2=O)cc1Cl (centres undefined) | . | i | . | . | . | . | . | . | .
CC(C)(C)NC(=S)NC1CC1 | 0.02 | i | . | . | . | . | . | . | .
Cc1noc(C)c1CSCC(=O)Nc1ccccc1N1CCCCC1 | . | i | 56%* | 76%* | . | . | . | . | .
COc1ccc(OC)c(NC(=O)CCN2CC(C)CC(C)C2)c1 (centres undefined) | 1.9 | i | . | . | . | . | . | . | .
O=[N+]([O-])c1cccc(/C=N/N2CCN(Cc3ccccc3)CC2)c1 | . | i | . | . | . | . | . | . | .
Cc1cccc(C(=O)NNC2=C(C(=O)C(F)(F)F)CCC2)c1O | 6.6* | i | i | i | -7 | -16 | 33* | -44 | i
Cc1ccccc1NS(=O)(=O)c1csc(C(N)=O)c1 | 0.2 | i | . | . | . | . | . | . | .
COc1ccc(NC2CCCN(C(=O)CCN3Cc4ccccc4C3=O)C2)cc1 (centres undefined) | . | i | . | . | . | . | . | . | .
CCCCCCC1(C)NC(=S)N(c2ccccc2)N1 (centres undefined) | . | i | . | . | . | . | . | . | .
SMILES | KCNQ2 pot | KCNQ2 inh | Kir21 confirm | HEK293 ctr | CHO-K1 Tl ctr | KCNQ1 pot spec | KCNQ2 pot conf | Kir2-1 sel | KCNQ2 W236L MoA
CCN1CCc2c(C#N)c(N3CCCCC3)nc(N3CCOCC3)c2C1 | . | i | . | . | . | . | . | . | .
CC1(C)NC(=O)N(CCCOc2ccc(Br)cc2Cl)C1=O | 0.39 | i | . | . | . | . | . | . | .
Cc1ccc(S(=O)(=O)Nc2ncccn2)cc1 | . | i | . | . | . | . | . | . | .
O=C(CN(C(=O)CCC(=O)Nc1ccccn1)c1cccc(F)c1)NCc1ccco1 | . | i | . | . | . | . | . | . | .
CC1CCC(NC(=O)c2cc(S(=O)(=O)N(C)C)ccc2N2CCCC2)CC1 (centres undefined) | . | i | . | . | . | . | . | . | .
CN(Cc1ccccc1)CC1CCCN(CCc2ccccc2F)C1 (centres undefined) | . | i | . | . | . | . | . | . | .
S=c1[nH]nc(-c2cc(-c3ccccn3)nc3ccccc23)o1 | 0.83 | i | . | . | . | . | . | . | .
COC(=O)CSc1nnc(CNc2ccc(Cl)cc2)n1Cc1ccccc1 | . | i | . | . | . | . | . | . | .
COc1ccc(-c2cc(C(=O)OC3CCOC3=O)c3ccccc3n2)cc1 (centres undefined) | . | i | . | . | . | . | . | . | .
CC(C)(c1ccccc1)c1ccc(OCCCN2CCNCC2)cc1 | 2 | i | 50%* | i | . | . | . | . | .
COc1ccc(C)cc1NC(=O)C1CCN(S(C)(=O)=O)CC1 | . | i | . | . | . | . | . | . | .
CS(=O)(=O)N(CC(=O)N/N=C/c1cccs1)c1cccc(Cl)c1Cl | . | i | . | . | . | . | . | . | .
O=C(NCc1cccnc1)C(=O)NCC1CCCO1 (centres undefined) | 1.9 | i | . | . | . | . | . | . | .
CCCCONc1ncnc2nonc12 | 0.49 | i | . | . | . | . | . | . | .
CCn1c(SCCOc2ccc(Cl)cc2)nnc1-c1cccs1 | . | i | 69%* | i | . | . | . | . | .
CCOC(=O)COc1nc2c(c(-c3ccco3)c1C#N)CCc1ccccc1-2 | 10* | i | i | i | 48* | 84* | -11 | -28 | i
Cc1ccc(C2CC2C(=O)NNC(=S)Nc2cccc(Cl)c2)cc1 (centres undefined) | 18* | i | i | i | -2 | -5 | 84* | -36 | i
CCOc1cc(CNCc2ccncc2)cc(Br)c1OCc1ccc(F)cc1 | . | i | i | i | . | . | . | . | .
CC(C)C[C@H]1CN=C(Nc2ccccc2)N1CCCC1CCCC1 | . | i | . | . | . | . | . | . | .
Cn1c(CNC(=O)c2ccc(F)cc2)cc2ccccc21 | 6.5* | i | i | i | 0 | 78* | 0 | -27 | i
Cc1ccc(S(=O)(=O)N(C)c2nc3ccccc3[nH]c2=S)cc1 | 5.6* | i | i | 154%* | -26 | -6 | -3 | -35 | .
C=CCn1c(SCC)nc2sc3c(c2c1=O)CCc1ccccc1-3 | . | i | . | . | . | . | . | . | .
Cc1cccc(C(CC(=O)NCc2ccco2)c2ccccc2)c1O (centres undefined) | 0.02 | i | . | . | . | . | . | . | .
